# Results: PubChem BioAssay (Tox21)
# Activity calls are given as the source filed them. Calls come from the whole dose curve; as a rule, active = well fitted cell-killing curve with a large enough effect in the repeat runs; inconclusive = weak or mixed curves, or effect the other way; inactive = flat fitted curve, though single readings scatter.
# Assay: qHTS assay to identify small molecule HDAC inhibitors - cell viability counter screen (AID 1259365); note: nearly all actives have a fitted effect of over 50% in size
# Conditions: HCT-116 viability, CellTiter-Glo ATP luminescence, 2 h; series mostly up to 92.4 µM
# Excerpt: U.S. Tox21 Program National Center for Advancing Translational Sciences [NCATS] NIH Chemical Genomics Center [NCGC] U.S. Environmental Protection Agency [EPA] National Institutes of Environmental Health Sciences [NIEHS] National Toxicology Program [NTP] U.S. Food and Drug Administration [FDA] Tox21 Assay Overview: Histone deacetylases (HDACs) are a group of epigenetic enzymes that regulate gene expression by histone deacetylation. HDACs are capable of introducing epigenetic modifications and such aberrations contribute to the onset and progression of several human diseases, thus making HDACs a popular therapeutic target. For identifying endogenous class I/II HDAC inhibitors a homogenous, luminogenic HDAC I/II cell based assay was used to measure the relative activity of class I and II HDACs from cells. Wild type HCT-116 cells were used to screen Tox21 compound libraries for identifying class I/II HDAC inhibitors.
# Tox21 Assay Protocol Summary: HCT-116 cells were dispensed at 1,500 per well in 5uL of culture medium into white solid bottom 1536-well plates (Greiner Bio-One, Monroe, NC) using a Multidrop Combi (Thermo Scientific, Waltham, MA) dispenser. The assay plates were incubated at 37 C and 5% CO2 for an overnight, and then 23nL of compounds dissolved in DMSO and positive control were transferred using a Pintool station (Wako, San Diego, CA). The assay plates were incubated at 37C and 5% CO2 for 2hr. After compound treatment, 4uL of CellTiter-Glo reagent (Promega Corporation, Madison, WI) was added to each well of the assay plates using Flying Reagent Dispenser (FRD, Aurora Discovery, San Diego, CA) and incubated the assay plates at room temperature for 30min. The luminescence signal was quantified using a ViewLux plate reader (Perkin Elmer, Shelton, CT).
# % is set by controls: 0 for no effect and ±100 for the full control effect.
SMILES,outcome,"activity change, negative = cytotoxicity"
CC(=O)CCc1ccc(O)cc1,inactive,
O=C1CC2(CCCC2)CC(=O)N1,inactive,
CCc1cc(S(=O)(=O)O)c2cc(C(C)C)cccc1-2,inactive,
CO,inactive,
CC1(C)SC(C)(C)SC(C)(C)S1,inactive,
O=C(O)C1CCC1,inactive,
CCCCCCC(=O)OCC,inactive,
COC(C(=O)O)c1ccccc1 (stereo not given),inactive,
CCCC(C)CO (stereo not given),inactive,
OC/C=C/c1ccccc1,inactive,
c1ccc(CCCc2ccccn2)cc1,inactive,
Cc1ncc(CSSCc2cnc(C)c(O)c2CO)c(CO)c1O,inactive,
CC1=CCC2C(C1)C2(C)C (stereo not given),inactive,
C1C2OC2C2C1C1CC2C2OC12 (stereo not given),inactive,
O=Cc1ccccc1[N+](=O)[O-],inactive,
CCCCCCCCCCCCCCC,inactive,
CCOC(=O)[C@H](CCc1ccccc1)N[C@@H](C)C(=O)N1CCC[C@H]1C(=O)O,inactive,
CCCCCCCCC=O,inactive,
O=C1OC(=O)c2cc([N+](=O)[O-])ccc21,inactive,
COc1ccc(NC(C)=O)cc1,inactive,

SMILES,outcome,"activity change, negative = cytotoxicity"
COc1ccc2cc(C=O)ccc2c1,inactive,
Nc1ccc2cc(S(=O)(=O)O)ccc2c1,inactive,
O=C(O)/C=C/c1ccc(/C=C/C(=O)O)cc1,inactive,
NC(CS)C(=O)O (stereo not given),inactive,
CC(C)c1cccc(O)c1,inactive,
C1=C\CC/C=C\CC/C=C\CC/1,inactive,
CCCCCN(CCCCC)C(=O)C(CCC(=O)O)NC(=O)c1ccc(Cl)c(Cl)c1 (stereo not given),inactive,
CCOC(=O)Cn1c(=O)sc2cccc(Cl)c21,inactive,
CN(C)CCOC(c1ccc(Cl)cc1)c1ccccn1 (stereo not given),inactive,
NC(=O)Nc1nc2ccccc2[nH]1,inactive,
CCn1c(=O)c2c(nc(/C=C/c3ccc(OC)c(OC)c3)n2C)n(CC)c1=O,inactive,
CC(C)(C)CC(C)(C)N,inactive,
C#CC(O)CCCCC (stereo not given),inactive,
CCN(CC)C(=O)c1ccc(O)c(OC)c1,inactive,
Cn1cnc2c(=O)[nH]c(N)nc21,inactive,
NC(=S)Nc1cccc2ccccc12,,-1.1% [at 8.39 µM] (inactive)
NC(=O)CCCCC1CCSS1 (stereo not given),inactive,
FC(F)(F)C(F)(F)C(F)(F)C(F)(F)C(F)(F)C(F)(F)C(F)(F)C(F)(F)C(F)(F)C(F)(F)F,,4.94% [at 8.39 µM] (inactive)
O=C(O)C(O)[C@H](O)[C@@H](O)[C@H](O)[C@H](O)CO (stereo not given in full),inactive,
CC(C)=CCC/C(C)=C/C(=O)O,inactive,
